target: T1, Tyrosine-protein kinase ZAP-70 (Homo sapiens) (UniProt P43403); details: at 10 µM
T1 sequence (whole entry): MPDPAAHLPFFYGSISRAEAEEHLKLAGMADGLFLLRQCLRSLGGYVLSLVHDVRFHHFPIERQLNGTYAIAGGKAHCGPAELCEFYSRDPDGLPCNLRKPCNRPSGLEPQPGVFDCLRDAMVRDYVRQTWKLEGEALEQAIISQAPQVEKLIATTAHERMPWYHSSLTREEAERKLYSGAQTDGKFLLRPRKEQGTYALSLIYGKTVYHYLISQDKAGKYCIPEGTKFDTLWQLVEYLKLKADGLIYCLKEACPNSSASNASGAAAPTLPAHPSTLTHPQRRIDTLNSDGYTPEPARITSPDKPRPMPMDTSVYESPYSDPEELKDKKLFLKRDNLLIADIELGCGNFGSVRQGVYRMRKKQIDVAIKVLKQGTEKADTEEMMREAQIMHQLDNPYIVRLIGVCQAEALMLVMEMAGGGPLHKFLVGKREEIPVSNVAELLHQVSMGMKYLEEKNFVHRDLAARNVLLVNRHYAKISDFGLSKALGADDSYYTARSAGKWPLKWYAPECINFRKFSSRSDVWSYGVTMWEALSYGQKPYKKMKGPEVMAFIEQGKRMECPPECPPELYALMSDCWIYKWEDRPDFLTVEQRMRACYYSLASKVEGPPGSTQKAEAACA

Compound	residual activity [%]
N#C/C(=C\c1ccc(O)c(O)c1)C(=O)NCc1ccccc1	129
O=C(Nc1cccc(Nc2cc(Nc3cccc(C(F)(F)F)c3)ncn2)c1)C1CC1	101
COc1cc2ncnc(N3CCN(C(=O)Nc4ccc(Oc5ccccc5)cc4)CC3)c2cc1OC	98
CC(C)c1nn(-c2c(Cl)cccc2Cl)c2nc(Cc3ccc(OCCO)cc3)[nH]c(=O)c12	84
CC(C)[C@H](CO)Nc1nc(Nc2cc(N)cc(Cl)c2)c2ncn(C(C)C)c2n1	98
O=c1c2ccccc2[nH]c(=S)n1CCN1CCC(=C(c2ccc(F)cc2)c2ccc(F)cc2)CC1	94
C[C@@H](N)[C@H]1CC[C@H](C(=O)Nc2ccncc2)CC1	122
NC(=O)c1ccc2[nH]c(-c3ccc(Oc4ccc(Cl)cc4)cc3)nc2c1	96
Nc1nc(Nc2ccc(S(N)(=O)=O)cc2)nn1C(=S)Nc1c(F)cccc1F	86
N#Cc1cnc2cnc(NCc3cccnc3)cc2c1Nc1ccc(F)c(Cl)c1	38
CCC(=O)Nc1ccc2ncnc(Nc3cccc(Br)c3)c2c1	109
CC#CC(=O)Nc1cc2c(Nc3ccc(F)c(Cl)c3)ncnc2cn1	100
O=c1cc(-c2cccc3c2Sc2ccccc2S3)oc(N2CCOCC2)c1	85
COc1cc2nccc(Oc3ccc(NC(=O)Nc4cc(C)on4)c(Cl)c3)c2cc1OC	107
Nc1nccc(-c2c(-c3ccc(F)cc3)ncn2C2CCNCC2)n1	124
O=C(Nc1cccc(Nc2nccc(Nc3cccc(C(F)(F)F)c3)n2)c1)C1CC1	116
Nc1ccc2ncnc(NCCc3ccc(Oc4ccccc4)cc3)c2c1	108
O=C1Nc2ccc(Cl)cc2/C1=C/c1cc(Cl)c(O)c(Cl)c1	100

Compound	residual activity [%]
Nc1n[nH]c2nnc(-c3c(-c4ccccc4)nn4ccccc34)cc12	81
Fc1ccc(-c2nc3n(c2-c2ccncc2)CCS3)cc1	124
O=C1c2ccccc2-[n+]2ccc3c([nH]c4ccccc43)c21	132
O=C1Nc2ccc(Br)cc2/C1=C\c1cc2c([nH]1)CCCC2	124
COc1cc2ncnc(Nc3cccc(Cl)c3)c2cc1OC	125
Cc1nc2cc3nc(-c4cccs4)cnc3cc2n1C	115
O=C(c1cc2cc(O)ccc2[nH]1)c1cc2cc(O)ccc2[nH]1	109
Cn1sc(=O)n(Cc2ccccc2)c1=O	96
Nc1ncnc2c1c(-c1ccc(Oc3ccccc3)cc1)cn2C1CCCC1	99
COc1ccc(OC)c2c(=S)c3ccccc3[nH]c12	88
Nc1ncnc2[nH]nc(Nc3ccc(F)cc3)c12	98
CN(C)CCCn1cc(C2=C(c3c[nH]c4ccccc34)C(=O)NC2=O)c2ccccc21	118
O=C1Nc2cc(Br)ccc2/C1=C1/Nc2ccccc2/C1=N\O	95
CO[C@H]1[C@@H](OC)C[C@H](C)[C@@H](OC)C2=CC(=O)C=C(NC(=O)/C(C)=C/C=C/[C@H](OC)[C@@H](OC(N)=O)/C(C)=C/[C@@H]1C)C2=O	112
O=C1NC(=O)c2c1c1c3ccccc3[nH]c1c1[nH]c3cc(Br)ccc3c21	90
CNc1cc2c(Nc3cccc(Br)c3)ncnc2cn1	108
Cn1cc(/C=C2\C(=O)Nc3ccc(S(N)(=O)=O)cc32)c2ccccc21	125

Reference: ChEMBL document CHEMBL2218924, “A broad activity screen in support of a chemogenomic map for kinase signalling research and drug discovery” (Biochem J, 2013)
